Data from PubChem BioAssay AID1159580 (chemical genetic matrix, 2015).
“And” between values parts separate entries of the source, which are not always exact repeats. Identical values can stand only once. The campaign covered roughly 5,500 compounds. About 2,000 (36%) were called active. Roughly 18% stayed inconclusive and do not appear here. No stated cut-off is given here; in the data, active means normalized growth mostly below about 0.91 (no sharp cut-off); inconclusive means no clear call, values can overlap the other calls; inactive means mostly above about 0.92. The list shows a part of the results.

Test: chemical genetic growth profiling, strain panel (AID 1159580);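 further: tested at 20 µM; growth read once vehicle control cultures reached saturation at 30 °C; 1 = growth at the plate median or of vehicle wells; lower values mean less growth of the strain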
Details: S. cerevisiae deletion strains, growth OD

Measured: normalized growth

C/C=C(\C)C(=O)O[C@H]1C[C@@H](OC(C)=O)[C@@]2(C(=O)OC)CO[C@@H]3C2[C@]12CO[C@](O)(C(=O)OC)[C@H]2[C@](C)(C12O[C@@]1(C)[C@H]1C[C@@H]2OC2OC=C[C@@]21O)[C@@H]3O (stereo partly specified)
inactive: locus YAL013W, strain DEP1, active compounds read low 0.99 | locus YAL021C, strain ccr4, active compounds read low 1 | locus YAL026C, strain drs2, active compounds read low 0.982 | locus YAL030W, strain snc1, active compounds read low 0.976 | locus YBL061C, strain skt5, active compounds read low 0.978 | locus YBR009C, strain hhf1, active compounds read low 0.977 | locus YBR021W, strain FUR4, active compounds read low 0.997 | locus YBR023C, strain chs3, active compounds read low 0.985 | locus YBR171W, strain sec66, active compounds read low 0.98 | locus YBR229C, strain ROT2, active compounds read low 0.99 | locus YBR231C, strain swc5, active compounds read low 0.991 | locus YBR279W, strain paf1, active compounds read low 0.992 | locus YCL011C, strain gbp2, active compounds read low 0.978 | locus YCL016C, strain dcc1, active compounds read low 0.964 | locus YCL029C, strain bik1, active compounds read low 0.955 | locus YCL061C, strain MRC1, active compounds read low 0.986 | locus YCL069W, strain vba3, active compounds read low 0.974 | locus YCR088W, strain abp1, active compounds read low 0.986 | locus YDL005C, strain med2, active compounds read low 0.963 | locus YDL040C, strain nat1, active compounds read low 0.973 | locus YDL074C, strain BRE1, active compounds read low 0.964 | locus YDL101C, strain DUN1, active compounds read low 0.977 | locus YDL134C, strain PPH21, active compounds read low 0.99 | locus YDL185W, strain tfp1, active compounds read low 0.978 | locus YDL192W, strain arf1, active compounds read low 0.986 | locus YDR001C, strain nth1, active compounds read low 0.97 | locus YDR069C, strain doa4, active compounds read low 0.969 | locus YDR101C, strain arx1, active compounds read low 0.975 | locus YDR137W, strain rgp1, active compounds read low 0.984 | locus YDR150W, strain NUM1, active compounds read low 1 | locus YDR159W, strain sac3, active compounds read low 0.994 | locus YDR162C, strain NBP2, active compounds read low 1 | locus YDR195W, strain ref2 0.938 | locus YDR297W, strain sur2, active compounds read low 0.975 | locus YDR318W, strain mcm21, active compounds read low 0.977 | locus YDR334W, strain swr1, active compounds read low 0.973 | locus YDR335W, strain msn5, active compounds read low 0.981 | locus YDR388W, active compounds read low 0.985 | locus YDR392W, strain spt3, active compounds read low 0.969 | locus YDR502C, strain sam2, active compounds read low 0.992 | locus YEL003W, strain gim4, active compounds read low 1 | locus YEL037C, strain rad23, active compounds read low 0.977 | locus YEL061C, strain CIN8 (second series), active compounds read low 0.973 | locus YEL061C, strain CIN8, active compounds read low 0.995 | locus YER015W, strain faa2, active compounds read low 0.987 | locus YER016W, strain bim1, active compounds read low 0.977 | locus YER110C, active compounds read low 0.971 | locus YER111C, strain swi4, active compounds read low 0.983 | locus YER155C, strain BEM2 (second series), active compounds read low 0.981 | locus YER155C, strain BEM2, active compounds read low 0.997 | locus YER167W, strain BCK2, active compounds read low 1 | locus YFR010W, strain ubp6, active compounds read low 0.979 | locus YGL078C, strain dbp3, active compounds read low 0.995 | locus YGL086W, strain mad1, active compounds read low 1 | locus YGL167C, strain pmr1, active compounds read low 0.97 | locus YGL173C, strain kem1, active compounds read low 0.982 | locus YGL227W, strain vid30, active compounds read low 0.99 | locus YGL240W, strain doc1, active compounds read low 1 | locus YGL248W, strain PDE1, active compounds read low 0.99 | locus YGL253W, strain hxk2, active compounds read low 0.986 | locus YGR078C, strain PAC10, active compounds read low 0.997 | locus YGR135W, strain pre9, active compounds read low 0.971 | locus YGR229C, strain SMI1, active compounds read low 1.01 | locus YGR252W, strain gcn5, active compounds read low 1.03 | locus YHR013C, strain ard1, active compounds read low 0.964 | locus YHR027C, strain rpn1, active compounds read low 0.965 | locus YHR030C, strain SLT2, active compounds read low 0.989 and 0.98 | locus YHR079C, strain IRE1 (second series), active compounds read low 0.969 | locus YHR079C, strain IRE1, active compounds read low 0.991 | locus YHR094C, strain hxt1, active compounds read low 0.985 | locus YHR129C, strain ARP1, active compounds read low 0.992 | locus YHR142W, strain chs7, active compounds read low 0.974 | locus YHR200W, strain rpn10, active compounds read low 0.987 | locus YIL066C, strain RNR3, active compounds read low 0.99 | locus YIL073C, strain SPO22, active compounds read low 0.994 | locus YIL125W, strain kgd1, active compounds read low 0.995 | locus YIR030C, strain dcg1, active compounds read low 0.997 | locus YJL092W, strain hpr5, active compounds read low 0.981 | locus YJL095W, strain BCK1 (second series), active compounds read low 0.983 | locus YJL095W, strain BCK1, active compounds read low 0.98 and 0.993 | locus YJL115W, strain asf1, active compounds read low 0.963 | locus YJL129C, strain trk1, active compounds read low 0.978 | locus YJL134W, strain LCB3, active compounds read low 0.991 | locus YJL154C, strain vps35, active compounds read low 0.969 | locus YJL164C, strain tpk1, active compounds read low 0.969 | locus YJL166W, strain qcr8, active compounds read low 0.99 | locus YJL168C, strain set2, active compounds read low 0.978 | locus YJL187C, strain SWE1 (second series), active compounds read low 0.978 | locus YJL187C, strain SWE1, active compounds read low 0.982 | locus YJR043C, strain POL32, active compounds read low 0.996 | locus YJR066W, strain TOR1, active compounds read low 0.933
